Tests used:
Test in all cases: DAPPL (digital affinity profiling via proximity ligation, sequencing); 10 mM Tris-HCl pH 7.5, 50 mM NaCl, 1 mM DTT, 4% glycerol, room temperature, 30 min; GST-TFs on glutathione beads, 16-mer random dsDNA library, 0.1% formaldehyde crosslink after washing; high values mean tight binding
SPIB = SPIB (Homo sapiens, UniProt Q01892 1-262); conditions: protein: recombinant; tags: N-terminal GST; dsDNA, one strand shown
Outline: (§1)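 GST fusions of human transcription factors were expressed in yeast and captured with glutathione beads. Once given DNA barcodes and pooled alongside a tag-only sample, they were incubated for 30 min at room temperature with 200 nmole of a random double-stranded 16-mer DNA library in Tris/NaCl/DTT/glycerol buffer, then washed, crosslinked (0.1% formaldehyde), proximity-ligated, PCR-amplified and sequenced on an Illumina NextSeq500. The binding signal of each hexamer is its read frequency for a factor divided by its frequency for the tag-only sample.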

ELK3 = biological target: T1, ELK3 (Homo sapiens, UniProt P41970 1-407); conditions: protein: recombinant; tags: N-terminal GST; dsDNA, one strand shown
T1 sequence: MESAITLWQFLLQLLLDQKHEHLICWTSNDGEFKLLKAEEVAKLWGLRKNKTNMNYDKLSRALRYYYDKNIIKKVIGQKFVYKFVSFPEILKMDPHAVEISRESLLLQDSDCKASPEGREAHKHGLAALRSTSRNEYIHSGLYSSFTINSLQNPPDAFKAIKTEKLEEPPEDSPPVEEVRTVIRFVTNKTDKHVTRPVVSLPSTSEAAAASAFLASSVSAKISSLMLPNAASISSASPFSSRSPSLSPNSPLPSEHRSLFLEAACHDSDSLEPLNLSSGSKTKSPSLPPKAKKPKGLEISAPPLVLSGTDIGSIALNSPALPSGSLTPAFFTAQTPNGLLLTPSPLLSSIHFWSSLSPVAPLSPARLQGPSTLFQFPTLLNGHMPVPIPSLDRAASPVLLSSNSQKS
Outline: as §1

HSF1 = HSF1 (Homo sapiens, UniProt Q00613 1-529); conditions: protein: recombinant; tags: N-terminal GST; chain copies: 3; dsDNA, one strand shown
Outline: as §1

ELK4 = biological target: T2, ELK4 (Homo sapiens, UniProt P28324-2 1-405); conditions: protein: recombinant; tags: N-terminal GST; dsDNA, one strand shown
T2 sequence: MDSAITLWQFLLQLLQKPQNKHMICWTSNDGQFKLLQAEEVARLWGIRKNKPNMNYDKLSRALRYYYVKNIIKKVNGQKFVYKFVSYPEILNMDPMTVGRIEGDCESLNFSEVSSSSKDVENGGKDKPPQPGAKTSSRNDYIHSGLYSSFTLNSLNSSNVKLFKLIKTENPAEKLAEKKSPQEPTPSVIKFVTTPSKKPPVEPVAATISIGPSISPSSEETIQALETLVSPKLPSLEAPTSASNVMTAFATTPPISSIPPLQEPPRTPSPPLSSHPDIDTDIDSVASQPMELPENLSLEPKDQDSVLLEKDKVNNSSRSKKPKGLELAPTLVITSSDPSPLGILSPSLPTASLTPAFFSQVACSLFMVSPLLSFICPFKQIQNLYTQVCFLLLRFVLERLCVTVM
Outline: as §1

ETV2 = biological target: T3, ETV2 (Homo sapiens, UniProt O00321 1-342); conditions: protein: recombinant; tags: N-terminal GST; dsDNA, one strand shown
T3 sequence: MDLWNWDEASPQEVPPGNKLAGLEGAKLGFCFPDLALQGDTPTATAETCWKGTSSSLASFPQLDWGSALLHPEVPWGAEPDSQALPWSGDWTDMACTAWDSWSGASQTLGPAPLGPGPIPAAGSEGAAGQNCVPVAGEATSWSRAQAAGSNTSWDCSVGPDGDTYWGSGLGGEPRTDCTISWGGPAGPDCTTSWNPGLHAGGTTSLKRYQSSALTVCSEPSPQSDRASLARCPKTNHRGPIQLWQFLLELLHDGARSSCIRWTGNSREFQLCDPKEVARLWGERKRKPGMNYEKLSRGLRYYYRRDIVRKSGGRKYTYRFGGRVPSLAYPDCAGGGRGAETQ
Outline: as §1

ETV3L = biological target: T4, ETV3L (Homo sapiens, UniProt Q6ZN32 1-361); conditions: protein: recombinant; tags: N-terminal GST; dsDNA, one strand shown
T4 sequence: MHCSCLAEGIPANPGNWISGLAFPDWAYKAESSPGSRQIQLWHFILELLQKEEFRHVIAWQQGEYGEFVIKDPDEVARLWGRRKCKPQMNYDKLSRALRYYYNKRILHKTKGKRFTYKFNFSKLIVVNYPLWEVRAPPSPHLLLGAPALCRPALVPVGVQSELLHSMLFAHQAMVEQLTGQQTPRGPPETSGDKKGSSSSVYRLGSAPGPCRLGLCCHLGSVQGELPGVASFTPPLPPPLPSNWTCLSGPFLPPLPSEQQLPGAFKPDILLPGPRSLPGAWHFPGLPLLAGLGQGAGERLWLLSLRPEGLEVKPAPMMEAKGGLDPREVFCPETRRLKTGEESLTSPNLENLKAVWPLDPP
Outline: as §1

ETS2 = biological target: T5, ETS2 (Homo sapiens, UniProt P15036 1-469); conditions: protein: recombinant; tags: N-terminal GST; dsDNA, one strand shown
T5 sequence: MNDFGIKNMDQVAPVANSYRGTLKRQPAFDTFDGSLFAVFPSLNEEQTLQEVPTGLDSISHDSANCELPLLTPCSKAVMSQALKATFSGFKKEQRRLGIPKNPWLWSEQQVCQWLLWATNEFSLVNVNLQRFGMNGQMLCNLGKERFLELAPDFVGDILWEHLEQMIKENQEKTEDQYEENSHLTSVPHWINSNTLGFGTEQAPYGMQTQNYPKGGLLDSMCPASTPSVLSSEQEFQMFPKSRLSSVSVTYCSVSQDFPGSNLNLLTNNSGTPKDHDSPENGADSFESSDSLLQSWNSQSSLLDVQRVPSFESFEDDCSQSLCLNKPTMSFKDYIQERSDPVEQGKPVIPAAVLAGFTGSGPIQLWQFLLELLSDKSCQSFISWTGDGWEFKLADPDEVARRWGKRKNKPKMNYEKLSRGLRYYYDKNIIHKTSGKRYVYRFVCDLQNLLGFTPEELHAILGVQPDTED
Outline: as §1

ELF4 = ELF4 (Homo sapiens, UniProt Q99607 1-663); conditions: protein: recombinant; tags: N-terminal GST; dsDNA, one strand shown
Outline: as §1

ELF3 = biological target: T6, ELF3 (Homo sapiens, UniProt P78545 1-371); conditions: protein: recombinant; tags: N-terminal GST; dsDNA, one strand shown
T6 sequence: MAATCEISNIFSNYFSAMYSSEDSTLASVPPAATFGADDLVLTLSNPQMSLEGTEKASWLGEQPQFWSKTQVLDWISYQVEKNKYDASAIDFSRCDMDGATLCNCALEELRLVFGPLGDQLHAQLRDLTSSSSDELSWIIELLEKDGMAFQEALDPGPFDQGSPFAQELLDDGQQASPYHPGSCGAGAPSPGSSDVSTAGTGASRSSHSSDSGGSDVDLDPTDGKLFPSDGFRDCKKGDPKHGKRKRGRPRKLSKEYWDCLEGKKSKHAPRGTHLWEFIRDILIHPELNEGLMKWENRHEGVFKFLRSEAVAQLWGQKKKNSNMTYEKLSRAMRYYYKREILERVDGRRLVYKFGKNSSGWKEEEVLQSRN
Outline: as §1

CRX = CRX (Homo sapiens, UniProt O43186 1-299); conditions: protein: recombinant; tags: N-terminal GST; dsDNA, one strand shown
Outline: as §1

ETV7 = biological target: T7, ETV7 (Homo sapiens, UniProt Q9Y603 1-341); conditions: protein: recombinant; tags: N-terminal GST; dsDNA, one strand shown
T7 sequence: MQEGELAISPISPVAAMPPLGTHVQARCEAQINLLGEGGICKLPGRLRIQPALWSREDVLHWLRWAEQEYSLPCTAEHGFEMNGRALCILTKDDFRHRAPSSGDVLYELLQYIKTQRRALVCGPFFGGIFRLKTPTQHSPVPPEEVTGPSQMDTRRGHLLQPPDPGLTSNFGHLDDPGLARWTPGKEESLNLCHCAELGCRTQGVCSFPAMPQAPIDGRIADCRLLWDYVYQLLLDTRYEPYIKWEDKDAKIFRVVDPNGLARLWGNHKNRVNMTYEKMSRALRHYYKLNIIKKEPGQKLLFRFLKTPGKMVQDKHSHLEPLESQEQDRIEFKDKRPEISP
Outline: as §1

GABPA = biological target: T8, GABPA (Homo sapiens, UniProt Q06546 1-454); conditions: protein: recombinant; tags: N-terminal GST; dsDNA, one strand shown
T8 sequence: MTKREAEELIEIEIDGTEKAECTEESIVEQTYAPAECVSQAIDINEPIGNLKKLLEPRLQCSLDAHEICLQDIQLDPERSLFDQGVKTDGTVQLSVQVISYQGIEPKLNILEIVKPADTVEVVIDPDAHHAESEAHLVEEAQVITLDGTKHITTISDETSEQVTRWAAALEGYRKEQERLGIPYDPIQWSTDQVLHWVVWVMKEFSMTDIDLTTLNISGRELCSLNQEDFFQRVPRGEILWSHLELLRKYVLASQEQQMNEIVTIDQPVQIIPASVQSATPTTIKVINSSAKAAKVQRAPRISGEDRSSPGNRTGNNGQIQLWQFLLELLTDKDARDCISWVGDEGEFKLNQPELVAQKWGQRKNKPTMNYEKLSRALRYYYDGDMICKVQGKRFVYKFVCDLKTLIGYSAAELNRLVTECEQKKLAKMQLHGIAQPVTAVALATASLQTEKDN
Outline: as §1

ERG = biological target: T9, ERG (Homo sapiens, UniProt P11308 1-479); conditions: protein: recombinant; tags: N-terminal GST; dsDNA, one strand shown
T9 sequence: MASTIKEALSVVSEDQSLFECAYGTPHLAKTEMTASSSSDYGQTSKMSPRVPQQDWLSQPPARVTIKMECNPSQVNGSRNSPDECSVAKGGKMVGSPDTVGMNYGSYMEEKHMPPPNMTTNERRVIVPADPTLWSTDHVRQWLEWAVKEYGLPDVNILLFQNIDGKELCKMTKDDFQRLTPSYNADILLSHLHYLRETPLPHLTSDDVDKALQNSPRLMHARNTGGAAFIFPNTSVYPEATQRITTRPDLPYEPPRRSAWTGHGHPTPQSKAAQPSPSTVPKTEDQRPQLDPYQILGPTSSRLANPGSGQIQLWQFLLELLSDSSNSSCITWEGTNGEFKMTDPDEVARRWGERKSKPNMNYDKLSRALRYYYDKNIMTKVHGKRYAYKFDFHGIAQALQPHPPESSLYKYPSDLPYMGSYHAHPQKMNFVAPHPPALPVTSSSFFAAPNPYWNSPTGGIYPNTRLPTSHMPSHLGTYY
Outline: as §1

SPI1 = SPI1 (Homo sapiens, UniProt P17947 1-270); conditions: protein: recombinant; tags: N-terminal GST; dsDNA, one strand shown
Outline: as §1

ELF5 = biological target: T10, ELF5 (Homo sapiens, UniProt Q9UKW6-2 1-255); conditions: protein: recombinant; tags: N-terminal GST; dsDNA, one strand shown
T10 sequence: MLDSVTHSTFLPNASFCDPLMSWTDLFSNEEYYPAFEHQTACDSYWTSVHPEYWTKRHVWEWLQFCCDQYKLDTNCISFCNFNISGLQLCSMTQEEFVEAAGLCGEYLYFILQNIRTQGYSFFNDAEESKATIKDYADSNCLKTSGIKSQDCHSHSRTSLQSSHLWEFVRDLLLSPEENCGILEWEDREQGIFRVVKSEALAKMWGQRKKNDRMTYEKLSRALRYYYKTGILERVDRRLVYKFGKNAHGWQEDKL
Outline: as §1

Chain of HSF1 (Q00613 whole entry): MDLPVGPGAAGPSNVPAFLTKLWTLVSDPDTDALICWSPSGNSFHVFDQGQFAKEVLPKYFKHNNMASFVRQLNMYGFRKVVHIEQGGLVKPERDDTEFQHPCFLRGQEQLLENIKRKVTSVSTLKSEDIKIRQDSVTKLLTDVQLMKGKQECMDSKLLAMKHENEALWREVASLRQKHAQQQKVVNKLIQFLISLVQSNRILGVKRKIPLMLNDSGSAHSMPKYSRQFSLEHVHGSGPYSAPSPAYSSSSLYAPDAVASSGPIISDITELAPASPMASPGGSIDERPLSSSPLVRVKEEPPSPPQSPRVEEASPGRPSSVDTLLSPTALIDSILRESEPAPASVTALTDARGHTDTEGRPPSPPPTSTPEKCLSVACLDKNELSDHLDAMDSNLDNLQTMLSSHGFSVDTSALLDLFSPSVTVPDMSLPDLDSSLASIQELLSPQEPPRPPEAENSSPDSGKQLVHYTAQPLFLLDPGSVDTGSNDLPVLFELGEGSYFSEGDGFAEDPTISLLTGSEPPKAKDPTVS
Chain of SPIB (Q01892 whole entry, the tested form may be a part): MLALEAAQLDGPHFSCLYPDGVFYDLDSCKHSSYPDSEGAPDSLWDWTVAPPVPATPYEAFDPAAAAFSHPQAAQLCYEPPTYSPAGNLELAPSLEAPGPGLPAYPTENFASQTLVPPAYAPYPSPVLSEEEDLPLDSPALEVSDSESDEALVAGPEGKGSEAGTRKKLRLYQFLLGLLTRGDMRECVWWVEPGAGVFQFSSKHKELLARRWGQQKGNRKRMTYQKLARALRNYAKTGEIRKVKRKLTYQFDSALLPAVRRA
Chain of CRX (O43186 whole entry): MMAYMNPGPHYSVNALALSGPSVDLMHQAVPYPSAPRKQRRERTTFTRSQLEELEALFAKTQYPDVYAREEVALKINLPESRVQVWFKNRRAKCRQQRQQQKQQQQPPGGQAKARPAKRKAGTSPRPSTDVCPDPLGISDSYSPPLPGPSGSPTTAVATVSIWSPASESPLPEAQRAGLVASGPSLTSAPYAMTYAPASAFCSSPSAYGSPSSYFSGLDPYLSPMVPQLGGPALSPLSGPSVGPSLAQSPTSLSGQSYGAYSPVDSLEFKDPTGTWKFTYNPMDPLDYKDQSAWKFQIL
Chain of ELF4 (Q99607 whole entry): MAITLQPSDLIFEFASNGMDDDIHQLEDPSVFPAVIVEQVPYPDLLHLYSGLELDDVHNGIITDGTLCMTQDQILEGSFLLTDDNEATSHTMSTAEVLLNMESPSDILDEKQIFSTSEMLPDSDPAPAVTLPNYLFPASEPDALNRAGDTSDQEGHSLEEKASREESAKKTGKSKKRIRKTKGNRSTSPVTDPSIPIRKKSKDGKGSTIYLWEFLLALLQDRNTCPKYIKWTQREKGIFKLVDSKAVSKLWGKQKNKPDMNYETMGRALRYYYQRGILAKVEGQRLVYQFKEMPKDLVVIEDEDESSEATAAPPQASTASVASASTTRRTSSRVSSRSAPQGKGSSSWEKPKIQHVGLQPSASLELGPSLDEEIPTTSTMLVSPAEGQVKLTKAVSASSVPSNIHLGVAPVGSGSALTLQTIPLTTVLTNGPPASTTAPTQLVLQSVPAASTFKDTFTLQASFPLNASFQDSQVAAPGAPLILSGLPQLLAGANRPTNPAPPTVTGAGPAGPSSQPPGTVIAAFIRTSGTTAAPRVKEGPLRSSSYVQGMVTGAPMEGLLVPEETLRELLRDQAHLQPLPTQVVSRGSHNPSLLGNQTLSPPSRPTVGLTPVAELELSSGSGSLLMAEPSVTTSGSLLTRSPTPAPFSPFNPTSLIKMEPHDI

Sequence: GCCTGG
- binding signal (SPIB): 1.04 fold enrichment (6-mer frequency, TF over GST control)
- binding signal (ELK3): 1.01 fold enrichment (6-mer frequency, TF over GST control)
- binding signal (HSF1): 1.05 fold enrichment (6-mer frequency, TF over GST control)
- binding signal (ELK4): 1.08 fold enrichment (6-mer frequency, TF over GST control)
- binding signal (ETV2): 1.19 fold enrichment (6-mer frequency, TF over GST control)
- binding signal (ETV3L): 1 fold enrichment (6-mer frequency, TF over GST control)
- binding signal (ETS2): 1.02 fold enrichment (6-mer frequency, TF over GST control)

Sequence: CCAGAA
- binding signal (ELK3): 1 fold enrichment (6-mer frequency, TF over GST control)
- binding signal (HSF1): 3.7 fold enrichment (6-mer frequency, TF over GST control)
- binding signal (ELF4): 1.05 fold enrichment (6-mer frequency, TF over GST control)
- binding signal (ELK4): 1.06 fold enrichment (6-mer frequency, TF over GST control)
- binding signal (ETV2): 1.05 fold enrichment (6-mer frequency, TF over GST control)
- binding signal (ELF3): 1.07 fold enrichment (6-mer frequency, TF over GST control)
- binding signal (CRX): 1.49 fold enrichment (6-mer frequency, TF over GST control)
- binding signal (ETV7): 1.05 fold enrichment (6-mer frequency, TF over GST control)

Sequence: GCGATA
- binding signal (GABPA): 1 fold enrichment (6-mer frequency, TF over GST control)
- binding signal (ERG): 1 fold enrichment (6-mer frequency, TF over GST control)
- binding signal (SPI1): 1.03 fold enrichment (6-mer frequency, TF over GST control)
- binding signal (SPIB): 1.02 fold enrichment (6-mer frequency, TF over GST control)
- binding signal (ELK3): 1.1 fold enrichment (6-mer frequency, TF over GST control)
- binding signal (HSF1): 1.06 fold enrichment (6-mer frequency, TF over GST control)
- binding signal (ELK4): 1.07 fold enrichment (6-mer frequency, TF over GST control)
- binding signal (ETV2): 1.11 fold enrichment (6-mer frequency, TF over GST control)
- binding signal (ELF3): 1.02 fold enrichment (6-mer frequency, TF over GST control)
- binding signal (CRX): 1.11 fold enrichment (6-mer frequency, TF over GST control)
- binding signal (ETV3L): 1.03 fold enrichment (6-mer frequency, TF over GST control)
- binding signal (ETS2): 1.04 fold enrichment (6-mer frequency, TF over GST control)
- binding signal (ETV7): 1.06 fold enrichment (6-mer frequency, TF over GST control)
- binding signal (ELF5): 1.02 fold enrichment (6-mer frequency, TF over GST control)

— publication PMC7862700, “An all-to-all approach to the identification of sequence-specific readers for epigenetic DNA modifications on cytosine”
